# How the values were obtained:
# Assay in all cases: DAPPL (digital affinity profiling via proximity ligation, sequencing); 10 mM Tris-HCl pH 7.5, 50 mM NaCl, 1 mM DTT, 4% glycerol, room temperature, 30 min; GST-TFs on glutathione beads, 16-mer random dsDNA library, 0.1% formaldehyde crosslink after washing; high values mean tight binding
# FEV = target: T1, FEV (Homo sapiens, UniProt Q99581 1-238); conditions: protein: recombinant; tags: N-terminal GST; dsDNA, one strand shown
# T1 sequence: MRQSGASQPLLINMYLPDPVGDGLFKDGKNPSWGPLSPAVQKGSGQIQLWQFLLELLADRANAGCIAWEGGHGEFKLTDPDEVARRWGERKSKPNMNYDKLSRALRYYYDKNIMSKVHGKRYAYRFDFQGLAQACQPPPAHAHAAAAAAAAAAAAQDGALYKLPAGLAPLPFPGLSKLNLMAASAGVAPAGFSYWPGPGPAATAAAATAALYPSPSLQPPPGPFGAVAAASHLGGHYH
# Method in brief: (§1)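 After expression in yeast as GST fusions, human transcription factors were bound to glutathione beads, DNA-barcoded and mixed with a tag-only sample. The pools were incubated with 200 nmole of a 16-mer random double-stranded DNA library in Tris/NaCl/DTT/glycerol buffer (30 min, room temperature), washed and crosslinked with 0.1% formaldehyde. Proximity ligation with BsaI/T4 ligase ran for 1 h at 37 °C, before PCR amplification and sequencing on an Illumina NextSeq500. Binding signal is a hexamer's read frequency for a factor divided by its frequency for the tag-only sample.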
# ETV5 = ETV5 (Homo sapiens, UniProt P41161 1-510); conditions: protein: recombinant; tags: N-terminal GST; dsDNA, one strand shown
# Method in brief: as §1
# HSF1 = HSF1 (Homo sapiens, UniProt Q00613 1-529); conditions: protein: recombinant; tags: N-terminal GST; chain copies: 3; dsDNA, one strand shown
# Method in brief: as §1
# SPIC = target: T2, SPIC (Homo sapiens, UniProt Q8N5J4 1-248); conditions: protein: recombinant; tags: N-terminal GST; dsDNA, one strand shown
# T2 sequence: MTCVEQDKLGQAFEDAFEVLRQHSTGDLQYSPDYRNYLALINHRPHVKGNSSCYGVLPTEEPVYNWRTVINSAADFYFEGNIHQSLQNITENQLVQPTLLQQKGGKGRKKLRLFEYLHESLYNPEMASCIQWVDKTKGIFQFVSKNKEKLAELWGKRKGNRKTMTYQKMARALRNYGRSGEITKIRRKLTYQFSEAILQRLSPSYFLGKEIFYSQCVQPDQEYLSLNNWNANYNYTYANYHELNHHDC
# Method in brief: as §1
# ELF4 = ELF4 (Homo sapiens, UniProt Q99607 1-663); conditions: protein: recombinant; tags: N-terminal GST; dsDNA, one strand shown
# Method in brief: as §1
# ELK4 = target: T3, ELK4 (Homo sapiens, UniProt P28324-2 1-405); conditions: protein: recombinant; tags: N-terminal GST; dsDNA, one strand shown
# T3 sequence: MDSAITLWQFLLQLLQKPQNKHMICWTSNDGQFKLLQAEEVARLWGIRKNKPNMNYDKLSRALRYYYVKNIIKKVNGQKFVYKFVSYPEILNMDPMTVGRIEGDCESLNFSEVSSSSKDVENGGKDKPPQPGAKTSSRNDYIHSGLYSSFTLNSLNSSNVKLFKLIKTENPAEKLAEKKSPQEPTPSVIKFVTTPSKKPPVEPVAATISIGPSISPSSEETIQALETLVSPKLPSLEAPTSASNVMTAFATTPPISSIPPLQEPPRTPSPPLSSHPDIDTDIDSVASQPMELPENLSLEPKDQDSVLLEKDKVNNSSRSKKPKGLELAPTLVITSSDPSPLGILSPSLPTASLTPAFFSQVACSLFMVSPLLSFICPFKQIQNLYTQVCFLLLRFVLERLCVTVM
# Method in brief: as §1
# ETV2 = target: T4, ETV2 (Homo sapiens, UniProt O00321 1-342); conditions: protein: recombinant; tags: N-terminal GST; dsDNA, one strand shown
# T4 sequence: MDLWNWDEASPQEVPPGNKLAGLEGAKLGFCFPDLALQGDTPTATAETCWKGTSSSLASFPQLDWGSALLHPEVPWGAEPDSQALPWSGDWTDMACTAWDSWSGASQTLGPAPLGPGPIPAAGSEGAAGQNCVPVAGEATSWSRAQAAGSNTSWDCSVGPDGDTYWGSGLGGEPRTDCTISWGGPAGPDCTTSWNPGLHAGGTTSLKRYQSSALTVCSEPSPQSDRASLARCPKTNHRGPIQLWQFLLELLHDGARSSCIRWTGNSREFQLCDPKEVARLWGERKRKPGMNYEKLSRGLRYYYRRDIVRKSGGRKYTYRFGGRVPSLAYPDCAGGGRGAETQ
# Method in brief: as §1
# ELF3 = target: T5, ELF3 (Homo sapiens, UniProt P78545 1-371); conditions: protein: recombinant; tags: N-terminal GST; dsDNA, one strand shown
# T5 sequence: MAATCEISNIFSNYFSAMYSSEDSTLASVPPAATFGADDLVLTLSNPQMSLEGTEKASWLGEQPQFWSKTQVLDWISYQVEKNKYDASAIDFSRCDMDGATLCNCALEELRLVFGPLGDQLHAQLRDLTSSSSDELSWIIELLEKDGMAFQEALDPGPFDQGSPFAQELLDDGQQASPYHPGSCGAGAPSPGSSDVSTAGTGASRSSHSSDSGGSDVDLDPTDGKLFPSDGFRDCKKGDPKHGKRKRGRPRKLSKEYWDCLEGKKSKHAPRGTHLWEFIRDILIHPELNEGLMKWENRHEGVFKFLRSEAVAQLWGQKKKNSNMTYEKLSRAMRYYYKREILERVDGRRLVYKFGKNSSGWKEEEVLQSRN
# Method in brief: as §1
# CRX = CRX (Homo sapiens, UniProt O43186 1-299); conditions: protein: recombinant; tags: N-terminal GST; dsDNA, one strand shown
# Method in brief: as §1
# ETV1 = ETV1 (Homo sapiens, UniProt P50549 1-477); conditions: protein: recombinant; tags: N-terminal GST; dsDNA, one strand shown
# Method in brief: as §1
# Sequence of ELF4 (Q99607 whole entry): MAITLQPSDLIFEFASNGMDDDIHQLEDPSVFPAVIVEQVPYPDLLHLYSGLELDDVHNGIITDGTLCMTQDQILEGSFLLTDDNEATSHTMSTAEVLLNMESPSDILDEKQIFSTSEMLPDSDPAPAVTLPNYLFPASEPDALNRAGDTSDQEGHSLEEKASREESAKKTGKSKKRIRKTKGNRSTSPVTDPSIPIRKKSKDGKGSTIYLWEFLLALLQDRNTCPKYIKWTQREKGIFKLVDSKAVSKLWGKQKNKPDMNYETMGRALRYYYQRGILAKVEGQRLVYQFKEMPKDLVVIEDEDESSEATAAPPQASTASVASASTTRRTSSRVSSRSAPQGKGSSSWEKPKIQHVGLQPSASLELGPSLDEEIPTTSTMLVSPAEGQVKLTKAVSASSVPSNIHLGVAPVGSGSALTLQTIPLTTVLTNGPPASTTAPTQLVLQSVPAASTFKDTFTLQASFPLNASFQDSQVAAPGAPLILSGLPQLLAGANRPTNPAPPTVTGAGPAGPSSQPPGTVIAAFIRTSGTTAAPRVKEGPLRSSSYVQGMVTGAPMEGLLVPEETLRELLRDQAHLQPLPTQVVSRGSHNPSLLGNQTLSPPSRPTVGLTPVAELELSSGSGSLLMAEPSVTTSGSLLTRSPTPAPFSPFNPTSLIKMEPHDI
# Sequence of ETV5 (P41161 whole entry): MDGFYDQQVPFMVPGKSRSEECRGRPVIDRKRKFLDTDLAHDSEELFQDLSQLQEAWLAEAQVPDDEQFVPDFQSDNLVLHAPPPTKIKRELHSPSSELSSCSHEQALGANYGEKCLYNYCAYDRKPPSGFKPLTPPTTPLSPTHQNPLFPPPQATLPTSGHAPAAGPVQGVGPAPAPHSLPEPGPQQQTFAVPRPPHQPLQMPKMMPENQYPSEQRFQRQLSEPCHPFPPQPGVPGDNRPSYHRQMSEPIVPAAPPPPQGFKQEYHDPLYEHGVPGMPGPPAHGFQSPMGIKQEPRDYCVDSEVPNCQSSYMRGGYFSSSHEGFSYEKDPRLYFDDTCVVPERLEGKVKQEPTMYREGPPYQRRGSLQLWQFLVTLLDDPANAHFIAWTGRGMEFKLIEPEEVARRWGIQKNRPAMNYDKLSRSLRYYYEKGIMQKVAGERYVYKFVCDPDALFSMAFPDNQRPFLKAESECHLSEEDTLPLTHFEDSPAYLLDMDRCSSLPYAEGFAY
# Sequence of HSF1 (Q00613 whole entry): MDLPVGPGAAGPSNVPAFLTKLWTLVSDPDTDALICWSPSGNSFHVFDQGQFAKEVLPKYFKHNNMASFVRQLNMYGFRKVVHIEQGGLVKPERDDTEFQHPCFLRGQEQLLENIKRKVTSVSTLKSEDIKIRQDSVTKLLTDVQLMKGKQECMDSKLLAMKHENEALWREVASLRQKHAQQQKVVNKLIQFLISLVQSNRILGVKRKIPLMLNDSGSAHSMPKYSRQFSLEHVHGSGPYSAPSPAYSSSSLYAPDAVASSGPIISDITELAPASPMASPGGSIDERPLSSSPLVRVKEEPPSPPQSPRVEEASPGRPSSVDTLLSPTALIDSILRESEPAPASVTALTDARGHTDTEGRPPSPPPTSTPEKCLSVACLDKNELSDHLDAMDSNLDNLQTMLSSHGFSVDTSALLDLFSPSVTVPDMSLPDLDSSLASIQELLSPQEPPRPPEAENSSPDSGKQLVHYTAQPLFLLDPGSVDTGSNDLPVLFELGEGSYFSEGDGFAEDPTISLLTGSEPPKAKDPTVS
# Sequence of ETV1 (P50549 whole entry): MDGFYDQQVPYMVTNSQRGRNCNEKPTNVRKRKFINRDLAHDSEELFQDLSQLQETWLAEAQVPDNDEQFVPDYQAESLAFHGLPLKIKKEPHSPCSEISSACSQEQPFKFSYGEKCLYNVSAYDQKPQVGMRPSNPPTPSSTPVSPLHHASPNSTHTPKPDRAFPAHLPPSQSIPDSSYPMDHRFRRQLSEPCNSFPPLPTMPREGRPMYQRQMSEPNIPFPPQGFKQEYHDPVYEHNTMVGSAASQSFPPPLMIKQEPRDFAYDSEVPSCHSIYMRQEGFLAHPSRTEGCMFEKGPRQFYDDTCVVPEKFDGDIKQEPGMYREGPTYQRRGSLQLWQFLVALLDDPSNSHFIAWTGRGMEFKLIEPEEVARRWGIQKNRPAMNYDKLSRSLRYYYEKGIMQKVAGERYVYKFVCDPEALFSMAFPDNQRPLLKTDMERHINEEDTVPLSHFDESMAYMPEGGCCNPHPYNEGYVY
# Sequence of CRX (O43186 whole entry): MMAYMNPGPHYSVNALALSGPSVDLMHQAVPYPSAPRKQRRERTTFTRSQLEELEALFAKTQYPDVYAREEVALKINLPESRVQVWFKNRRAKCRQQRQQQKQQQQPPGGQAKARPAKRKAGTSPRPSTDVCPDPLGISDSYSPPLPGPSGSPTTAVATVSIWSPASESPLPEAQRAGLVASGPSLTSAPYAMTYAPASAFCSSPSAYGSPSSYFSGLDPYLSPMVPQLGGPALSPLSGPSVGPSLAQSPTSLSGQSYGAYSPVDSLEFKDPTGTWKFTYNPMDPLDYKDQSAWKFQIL
sequence,measurement,setting,value
ATTATC,binding signal,FEV,"1.29 fold enrichment (6-mer frequency, TF over GST control)"
same,binding signal,ETV5,"1.26 fold enrichment (6-mer frequency, TF over GST control)"
same,binding signal,HSF1,"2.51 fold enrichment (6-mer frequency, TF over GST control)"
same,binding signal,SPIC,"1.34 fold enrichment (6-mer frequency, TF over GST control)"
same,binding signal,ELF4,"1.32 fold enrichment (6-mer frequency, TF over GST control)"
same,binding signal,ELK4,"1.39 fold enrichment (6-mer frequency, TF over GST control)"
same,binding signal,ETV2,"1.38 fold enrichment (6-mer frequency, TF over GST control)"
same,binding signal,ELF3,"1.39 fold enrichment (6-mer frequency, TF over GST control)"
same,binding signal,CRX,"3.86 fold enrichment (6-mer frequency, TF over GST control)"
same,binding signal,ETV1,"1.31 fold enrichment (6-mer frequency, TF over GST control)"

# Source: article PMC7862700, “An all-to-all approach to the identification of sequence-specific readers for epigenetic DNA modifications on cytosine”
